This excerpt belongs to a sample that is enriched for hits.
IL1B secr inh = inhibitors of inflammasome signaling (IL-1 beta secretion); THP-1 LPS/ATP IL-1B secretion, AlphaLISA, 16 h; active compounds read low; activity change, % at 57.5 µM; actives 4.7% (n = 360,000); in the data active = activity change below about -50%; inconclusive = mostly about -30% to -49%
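THP-1 cells pretreated 1 hr with compounds (up to 57.5 uM final), then stimulated with LPS (250 ng/mL final) plus ATP (1.25 mM final); secreted IL-1B measured by AlphaLISA after 16 hr, decreased signal indicating inhibition.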
HT1080 IDH1KD tx = HT-1080 IDH1 knockdown cell toxicity (counter line) | HT-1080 IDH1 knockdown viability, ATP luminescence, 48 h | Potency, µM (series often up to 46.1 µM), inactives show at the top dose activity, negative = toxicity, most hits filed as cytotoxic | actives 2% (n = 360,000);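 note: potency is the fitted concentration of half-maximal effect; 0% = DMSO wells and -100% = cell-free medium wells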
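After a 2 h attachment period, IDH1KD HT-1080 cells took pin-transferred compound for 48 h at 37 °C; ATP-based luminescence after 10 min room-temperature reagent incubation reported viability.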
DT40 TDP1 CPT = DT40-hTDP1 cell growth loss with CPT. chicken DT40 Tdp1-/-;hTDP1 cells + 20 nM CPT, ATP luminescence, 48 h. Potency, µM (doses to about 46.2 µM), for inactives: top-dose activity change, negative = growth inhibition, actives largely listed as inhibitors. actives 12% (n = 420,000); note: potency is the fitted concentration of half-maximal effect; nearly all actives have a fitted effect of over 55% in size
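Chicken DT40 Tdp1-/- cells complemented with human TDP1, 400 cells/well, exposed to compounds plus 20 nM camptothecin for at least 48 h at 37 C; viability read as ATP content by CellTiter-Glo luminescence.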
HT1080-NT tox = kills 2HG-producing HT-1080-NT fibrosarcoma cells; Potency, µM (series often up to 46.1 µM), inactives show at the highest dose activity, negative = less viability, hits mostly cytotoxic; actives 1.6% (n = 360,000); HT-1080-NT fibrosarcoma viability, CellTiter-Glo ATP luminescence, 48 h;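 note: NT is the 2HG producing partner of a matched IDH1 knockdown line; potency is the fitted concentration of half-maximal effect; 0% = DMSO-treated cells and -100% = media-only wells without cells; nearly all actives have a fitted effect of over 55% in size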
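Luminescent CellTiter-Glo readout after 48 hours of compound exposure at 37 degrees C defined viability of HT-1080-NT cells. Activity was normalized to DMSO wells and cell-free media wells; concentration-response curves were fitted and assigned curve classes.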
12-LOX inh = inhibitors of human 12S-lipoxygenase ALOX12. actives 1.1% (n = 580,000). P18054. Potency, µM (series often up to 108 µM), for the others: at the highest dose activity change, negative = inhibition, hits mostly inhibitors. purified 12hLO, xylenol orange hydroperoxide absorbance. AID 1671190; note: potency is the fitted concentration of half-maximal effect
Target sequence (P18054 whole entry, looked up): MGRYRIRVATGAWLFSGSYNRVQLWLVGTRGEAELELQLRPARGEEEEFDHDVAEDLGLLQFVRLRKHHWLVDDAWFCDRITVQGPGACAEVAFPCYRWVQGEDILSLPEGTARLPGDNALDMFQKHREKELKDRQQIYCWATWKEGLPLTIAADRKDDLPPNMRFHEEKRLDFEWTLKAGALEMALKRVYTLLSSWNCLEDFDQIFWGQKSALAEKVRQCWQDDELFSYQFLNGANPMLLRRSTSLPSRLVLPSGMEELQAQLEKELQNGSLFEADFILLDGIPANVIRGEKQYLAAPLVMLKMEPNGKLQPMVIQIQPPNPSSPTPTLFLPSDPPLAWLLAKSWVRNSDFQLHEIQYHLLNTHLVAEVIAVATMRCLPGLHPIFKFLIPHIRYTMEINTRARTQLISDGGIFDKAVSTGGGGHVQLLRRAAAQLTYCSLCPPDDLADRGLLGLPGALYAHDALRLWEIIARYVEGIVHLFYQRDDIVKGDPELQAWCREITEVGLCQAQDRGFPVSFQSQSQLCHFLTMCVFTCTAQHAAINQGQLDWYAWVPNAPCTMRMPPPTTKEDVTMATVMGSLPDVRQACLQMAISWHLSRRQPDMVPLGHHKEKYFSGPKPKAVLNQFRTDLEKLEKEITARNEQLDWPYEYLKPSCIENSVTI
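Purified human 12hLO at 150 nM in 25 mM Hepes, 0.01% Triton X-100, pH 7.0, preincubated 15 min at room temperature with compound. Reaction started with 40 uM arachidonic acid, 30 min at room temperature. Hydroperoxide measured by Fe-xylenol orange, 573/405 nm absorbance ratio.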
TDP1 cell noCPT = qHTS for Inhibitors of human tyrosyl-DNA phosphodiesterase 1 (TDP1): qHTS in cells in absence of CPT. DT40 Tdp1-/- hTDP1 cells, no CPT, ATP luminescence, 48 h. Potency, µM (titrated, usually from 46.2 µM), without a hit: top-dose activity change, negative = growth inhibition, hits mostly inhibitors. actives 15% (n = 420,000). AID 686978, 2013; note: potency is the fitted concentration of half-maximal effect; nearly all actives have a fitted effect of over 55% in size
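Chicken DT40 Tdp1-/- cells complemented with human TDP1, screened without camptothecin (DMSO vehicle only), 400 cells/well. Compounds pin-transferred, cells incubated at 37 °C for at least 48 hr. Growth read as ATP-dependent luminescence (CellTiter-Glo, 30 min at RT).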
Starred values were filed as active, the others as inactive; ? = inconclusive; nt = not tested or not shown; ! = a repeat was not active; [ ] = remark or other dose. Unless noted, calls come from the whole dose curve; as a rule, active = well fitted curve in the direction sought with a large enough effect; inconclusive = small, poorly fitted or top-dose-only effect, or another doubt; inactive = no such curve, though single readings can be large; an effect the other way counts as inactive or inconclusive. Unless noted, % is set by controls: 0 for no effect and ±100 for the full control effect.

SMILES	IL1B secr inh	HT1080 IDH1KD tx	DT40 TDP1 CPT	HT1080-NT tox	12-LOX inh	TDP1 cell noCPT
Cn1cc(C2N=C(N)Nc3nc4ccccc4n32)c2cc(F)ccc21 (stereo not drawn)	nt	nt	nt	nt	-30%	nt
Cc1nn2c(c1-c1ccccc1-c1ccccc1)N(CCC(C)C)CCC2	nt	nt	nt	nt	40µM*	nt
C=C1C=C(C)n2ncc(C(=O)Nc3cccc4cnccc34)c2N1	nt	nt	16µM*	nt	nt	11µM*
COc1ccc(OCC(O)CNCCOc2ccccc2OC)c(C(C)(C)C)c1 (stereo not drawn)	-73*	-13%	10µM*	-28%	?	9.2µM*
CCOC(=O)c1c(C)oc2nc(C)nc(NCC3CCN(Cc4cccc(C)c4)CC3)c12	nt	nt	3%	nt	-12%	-11%
O=C(NNC(=S)NC(=O)c1ccccc1[N+](=O)[O-])c1ccccc1O	25	-12%	?	-17%	-7%	18µM*
COc1ccccc1C(c1nnnn1C(C)(C)C)N1CCN(Cc2ccncc2)CC1 (stereo not drawn)	-12	9%	1%	8%	?	-23%
Cc1ccc(S(=O)(=O)Nc2ccc3c(c2)CCC3)cc1C	15	2%	-4%	5%	-6%	-6%
O=[N+]([O-])c1ccc(C2=Nn3c(Cn4nnc5ccccc54)nnc3SC2)cc1	-9	5%	21µM*	-4%	-14%	16µM*
Cc1ccccc1-c1nc(CN2CCC(C(=O)NCCC3=CCCCC3)CC2)c(C)o1	-61*	-1%	18µM*	-2%	-14%	18µM*
CCOc1ccc(OCC(=O)N2CCN(S(=O)(=O)c3ccccc3)CC2)cc1	-26	3%	-26%	8%	20%	-20%
Cc1onc(-c2ccccc2)c1C(=O)NC(=S)NNC(=O)c1ccc(O)cc1O	31	-28%	4.1µM*	?	?	4.6µM*
CC(=O)c1ccc(NC(=O)c2ccc3c(c2)N(Cc2cccc(Cl)c2)C(=O)c2ccccc2S3=O)cc1 (stereo not drawn)	nt	nt	?	nt	1%	?
CC(OC(=O)c1ccc(CS(C)(=O)=O)cc1)C(=O)c1ccc(Cl)cc1 (stereo not drawn)	nt	nt	nt	nt	19%	nt
Cc1cc(O)cc(C)c1NS(=O)(=O)c1ccc2ccccc2c1	1	-8%	?	-2%	?	26µM*
O=C(Cc1c(Cl)cccc1Cl)N1CCN(S(=O)(=O)c2cccs2)CC1	8	8%	21µM*	9%[9.24 µM]	-22%	?
Cc1ccc(CCNC(=O)c2c(C)nn(-c3ccc(F)cc3)c2-n2cccc2)cc1	nt	nt	nt	nt	-33%	nt
CCOC(=O)C(Oc1ccc2c(-c3ccc(OC)cc3)cc(=O)oc2c1C)c1ccccc1 (stereo not drawn)	8	-6%	16µM*	-15%	-9%	?
COCCCNC(=O)CCc1c(C)nc2c(-c3ccc(F)cc3)c(C)nn2c1C	?	0%	-27%	0%	-3%	-4%
CCCc1nc(SCc2ccccn2)c2c(=O)n(C)c(=O)n(C)c2n1	58	-2%	?	0%	9%[57.4 µM]	?
Cc1cc(C)n(-c2nc3ccccc3nc2Nc2ccc(F)c(F)c2)n1	nt	nt	nt	nt	15%	nt
O=C(Nc1ccc2oc(-c3ccccc3Cl)nc2c1)c1cncc(Br)c1	-24	-9%	7.3µM*	?	0%	12µM*
CC1CCCN(C(=O)CCc2ncc(-c3ccc(F)cc3F)o2)C1 (stereo not drawn)	nt	nt	nt	nt	11%	nt
CCOc1ccccc1OCC(=O)Nc1cccc2cccnc12	nt	nt	nt	nt	-8%	nt
CCOC(=O)C1=C(N)Oc2cc(O)ccc2C1c1ccc(Br)cc1 (stereo not drawn)	27	0%	-28%	-20%	25µM*!	-14%

Bioassay records as filed in PubChem.
